TLR9-MyD88 block – blocks human TLR9 binding to MyD88. CHO BLA complementation TLR9-MyD88, CCF4 FRET ratio. inhibition, % at 4.98 µM. 0.21% of 340,000 active. AID 504734;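 active = inhibition above the mean over all tested compounds plus 3 SD, cut at about 21% in these data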
TMEM16A inh – blocks the mouse calcium-activated chloride channel TMEM16A | HEK293 TMEM16A/YFP iodide influx fluorescence, ionomycin | normalized B-score (activity score, 25-100; higher = stronger inhibition) at 10 µM | Q8BHY3 | 1.2% of 310,000 active;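 active = ratio plate-corrected score three or more library SD toward inhibition, starting fluorescence score within five deviations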;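 note: score derived from kinetic fluorescence span divided by baseline fluorescence per well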
ANO1 activ – activators or potentiators of mouse TMEM16A chloride channel | Q8BHY3 | HEK293 TMEM16A/YFP-H148Q/I152L, iodide quench fluorescence; hits give low values | B-score at 10 µM | 0.3% of 340,000 active | AID 623877;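 active = fluorescence-ratio B-score plate-corrected deviation score at least 3 library SD below zero, with starting fluorescence score within 5 deviations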;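 note: channel opened by trigger with iodide after compound preincubation; score built on the fluorescence ratio of max minus min over baseline; more negative score means more quench and so TMEM16A activation or potentiation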
TLR4 MyD88 comp – blocks binding of human TLR4 to MyD88; 0.18% of 200,000 active; O00206+Q99836; HeLa CL3-4 TLR4/MyD88 BLA complementation, FRET ratio; AID 861; inhibition, % at 8.4 µM; in the data active = inhibition above about 25%
NOD2 RIPK2 PPI – blocks binding of human NOD2 to RIPK2; O43353; CHO BLA complementation NOD2-RIPK2, CCF4 ratio; inhibition, % at 4.98 µM; 0.38% of 360,000 active; in the data active = inhibition above about 21%
m5-HT2A agonist – agonists of mouse serotonin 5-HT2A receptor (HTR2A). P35363. CHO-K1 mHTR2A beta-arrestin complementation, luminescence; percent of 30 µM serotonin response. activation, % at 7.6 µM. 0.66% of 360,000 active. AID 624169;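 active = activation above a run cutoff, the mean activation of all tested compounds plus 3 SD, cut at about 14% in these data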
Target sequence (P35363 whole entry, looked up): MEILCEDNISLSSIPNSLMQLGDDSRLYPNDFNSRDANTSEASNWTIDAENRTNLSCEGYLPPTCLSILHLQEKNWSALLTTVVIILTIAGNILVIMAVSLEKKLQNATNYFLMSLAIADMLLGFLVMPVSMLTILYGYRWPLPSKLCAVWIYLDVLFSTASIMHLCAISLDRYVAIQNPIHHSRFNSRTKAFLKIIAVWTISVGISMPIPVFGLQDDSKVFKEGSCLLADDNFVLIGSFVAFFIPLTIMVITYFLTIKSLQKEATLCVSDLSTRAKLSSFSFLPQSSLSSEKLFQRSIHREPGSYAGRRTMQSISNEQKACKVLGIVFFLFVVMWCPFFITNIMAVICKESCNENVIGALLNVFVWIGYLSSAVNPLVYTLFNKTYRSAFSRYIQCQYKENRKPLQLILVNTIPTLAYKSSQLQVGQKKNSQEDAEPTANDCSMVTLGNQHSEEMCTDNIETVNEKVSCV
MOR ag counter – OPRM1 agonism in mouse HTR2A counterscreen | shares compounds with m5-HT2A agonist | U2OS OPRM1 beta-arrestin PathHunter, luminescence; DMSO 0%, DAMGO 9.3 µM 100% | activation, % at 9.3 µM | 5.3% of 2,300 active | AID 624380;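 active = mean activation above the mean of DMSO-only wells plus 3 SD, cut at about 0.5% in these data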
HTR2A ag conf – mouse HTR2A agonism confirmed; activation, % at 7.6 µM; CHO-K1 PathHunter beta-arrestin recruitment, luminescence; DMSO 0%, 30 µM serotonin 100%; shares compounds with m5-HT2A agonist; 19% of 2,300 active;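 active = mean activation across triplicates above the hit threshold derived in the original primary screen, cut at about 15% in these data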
Large screens that a line does not name were inactive (follow-up assays come after a bar, where shown). Most compounds without a hit are left out; they make up all but 2.4% or so of the library.

O=C1NC(=O)/C(=C/c2ccc(-c3cc(C(=O)O)ccc3Cl)o2)S1	none (no result: TLR4 MyD88 comp)
Cc1ccc(S(=O)(=O)N(C)C)cc1NC(=S)NC(=O)C12CC3CC(CC(C3)C1)C2	none
O=C(c1[nH]c(C(F)(F)F)nc1-c1ccccc1)N1CCN(c2cccc(C(F)(F)F)n2)CC1	m5-HT2A agonist 14 (no result: TLR9-MyD88 block, TMEM16A inh, ANO1 activ, TLR4 MyD88 comp) | MOR ag counter inactive | HTR2A ag conf inactive
CCc1ccc(C2C(C#N)=C(N)Oc3cc(N)ccc32)cc1 (configuration not stated)	none (no result: TLR4 MyD88 comp)
CCN(CC)CCn1c(NC(=O)c2ccc(C)cc2)nc2ccccc21	m5-HT2A agonist 25 (no result: TLR4 MyD88 comp) | HTR2A ag conf inactive
COc1cc(/C=C/C(=O)OCC(=O)NC(C)c2ccccc2)cc(OC)c1OC (configuration not stated)	m5-HT2A agonist 15 (no result: TMEM16A inh, TLR4 MyD88 comp) | MOR ag counter inactive | HTR2A ag conf inactive
O=C(c1cnc2n(c1=O)CCS2)N(C1CCCCC1)C1CCCCC1	none
Cc1cc(C)cc(N(CC(=O)NCc2ccco2)S(=O)(=O)c2ccccc2)c1	m5-HT2A agonist 15.2 (no result: TLR4 MyD88 comp) | MOR ag counter inactive | HTR2A ag conf inactive
COc1ccccc1CNC(=O)C1CCC(CNS(=O)(=O)c2ccc(F)cc2)CC1 (configuration not stated)	m5-HT2A agonist 21 (no result: TLR4 MyD88 comp) | MOR ag counter inactive | HTR2A ag conf inactive
C/C=C(/C)C(=O)OC(C)(C)[C@@H]1Cc2c(ccc3ccc(=O)oc23)O1	none
CN(C(=O)c1cccc(NC(=O)Cc2ccc(NC(=O)C3CCN(C(=O)C4CCCCC4)CC3)cc2)c1)C1CC1	m5-HT2A agonist 16 (no result: TMEM16A inh, ANO1 activ, TLR4 MyD88 comp) | MOR ag counter 0.7 | HTR2A ag conf inactive
COc1ccccc1C1CCN(Cc2cccc([N+](=O)[O-])c2)CC1	none (no result: TLR4 MyD88 comp)
Cc1cccc(C)c1OCCSc1n[nH]c(N)n1	none
CC(=O)c1ccc(Oc2ncnc3sccc23)c(CN2CCOCC2)c1	none
Cc1nc2cc(-c3ccc(Br)cc3)[nH]n2c(=O)c1Cl	m5-HT2A agonist 18 (no result: TLR4 MyD88 comp) | MOR ag counter inactive | HTR2A ag conf inactive
CC(C)Cn1c(N)cc(=O)n(C)c1=O	none
CCCn1c(N)cc(=O)n(CCC)c1=O	m5-HT2A agonist 16 | MOR ag counter inactive | HTR2A ag conf inactive
O=C(Oc1ccc(F)cc1C(=O)/C=C/c1cccs1)c1cccc([N+](=O)[O-])c1	none
O=C(c1ccc(-c2ccc([N+](=O)[O-])cc2)o1)N1CCCCCCC1	m5-HT2A agonist 15.1 (no result: TMEM16A inh, TLR4 MyD88 comp) | MOR ag counter inactive | HTR2A ag conf inactive
CCCCOC(=O)CCNc1n[nH]c(=O)[nH]c1=O	none
CCS(=O)(=O)Nc1cccc(-c2nc3cccnc3s2)c1	none (no result: TLR4 MyD88 comp)
Cn1c(CNC(=O)c2ccc3c(c2)OCO3)nnc1SCC(=O)Nc1ccccc1Cl	none (no result: TLR4 MyD88 comp)
COCCN(C(=O)CSc1nnc(C)n1-c1ccc(C)cc1)c1c(N)n(Cc2ccccc2)c(=O)[nH]c1=O	none (no result: TLR4 MyD88 comp)
CCCC(=O)Nc1nc(-c2ccc3c(c2)OCCO3)cs1	m5-HT2A agonist 16.5 | MOR ag counter inactive | HTR2A ag conf inactive
Cc1nn2c(c1-c1ccccc1)NC1=C(C(=O)CCC1)C2c1ccccc1 (configuration not stated)	m5-HT2A agonist 16 | MOR ag counter inactive | HTR2A ag conf inactive
CS(=O)(=O)NCCNc1cc(Cl)ccc1[N+](=O)[O-]	none
COc1ccc(C)cc1S(=O)(=O)N(C)CC(=O)NCc1ccco1	m5-HT2A agonist 15.9 | MOR ag counter inactive | HTR2A ag conf inactive
CN1CCN(C(=O)c2ccc(-c3ccc(F)c(F)c3)c3ccoc23)CC1	none (no result: TLR9-MyD88 block, TMEM16A inh, ANO1 activ, TLR4 MyD88 comp)
CCn1cc(C(=O)N2CCN(c3ccccc3F)CC2)c(=O)c2ccc(C)nc21	m5-HT2A agonist 15.2 | MOR ag counter inactive | HTR2A ag conf inactive
CC(=O)OC(C(=O)Nc1nccs1)c1ccccc1 (configuration not stated)	m5-HT2A agonist 16.1 (no result: TLR4 MyD88 comp) | MOR ag counter inactive | HTR2A ag conf inactive
O=C(O)C1C2C=CC(C2)C1C(=O)NCCc1cccc(Cl)c1 (configuration not stated)	m5-HT2A agonist 31.6 | MOR ag counter inactive | HTR2A ag conf inactive
Cc1cc(NS(=O)(=O)c2ccc(NC(=S)NC(=O)c3cccc(S(=O)(=O)N(C)C)c3)cc2)no1	m5-HT2A agonist 16 | MOR ag counter inactive | HTR2A ag conf inactive
C=C1C(=O)OC2CC1C(OC(C)=O)CC(C)=CCCC(C)=CCCC2(C)O (configuration not stated)	none (no result: TLR9-MyD88 block, TMEM16A inh, ANO1 activ, TLR4 MyD88 comp)
COc1ccc(CN2CCN(c3ncccn3)CC2)c(OC)c1	m5-HT2A agonist 39 | MOR ag counter inactive | HTR2A ag conf 99
CCOc1cc(C2C3=C(CCCC3=O)NC3=C2C(=O)CCC3)ccc1OCCO	none
c1ccc(-c2cc3c(N4CCCCC4)ncnc3s2)cc1	none
Cc1ccc(NC(=O)c2ccc(Cl)c(S(=O)(=O)N3CCCCC3)c2)nc1	none (no result: TMEM16A inh, TLR4 MyD88 comp)
COc1cc(/C=N/NC(=O)c2ccc(NC(=O)C3CC3)cc2)ccc1OC(C)=O	none (no result: TLR4 MyD88 comp)
CN(C(=O)c1cccc(NC(=O)Cc2ccc(NC(=O)C3CCN(C(=O)C4CCC4)CC3)cc2)c1)C1CCCCC1	none (no result: TMEM16A inh, ANO1 activ, TLR4 MyD88 comp)
CC[C@@H]1[C@H]2CCCC(=O)N3CC[C@@H](C[C@@H]1Nc1ccccc1)[C@@H]23	none (no result: TLR4 MyD88 comp)
Cc1ccc(SCCN)cc1C	m5-HT2A agonist 21 | MOR ag counter inactive | HTR2A ag conf inactive
Cc1csc2c(N3CCN(C(=O)Nc4ccc(OC(F)(F)F)cc4)CC3)ncnc12	m5-HT2A agonist 14 (no result: TLR4 MyD88 comp) | MOR ag counter inactive | HTR2A ag conf inactive
CCCn1c(N)c(C(=O)CSc2nnc(-c3cccs3)n2C2CC2)c(=O)[nH]c1=O	m5-HT2A agonist 28 (no result: TMEM16A inh, TLR4 MyD88 comp) | MOR ag counter inactive | HTR2A ag conf 47
COc1ccc(CCNC(=O)/C=C/c2ccco2)cc1OC	none (no result: TLR4 MyD88 comp)
CCS(=O)(=O)Nc1ccc(-c2nc3cccnc3s2)cc1	m5-HT2A agonist 27 | MOR ag counter inactive | HTR2A ag conf inactive
CN1CCn2cnc(C(=O)Nc3ccc(CNC(=O)OC(C)(C)C)cc3)c2C1=O	m5-HT2A agonist 16 (no result: TMEM16A inh, ANO1 activ, TLR4 MyD88 comp) | MOR ag counter inactive | HTR2A ag conf inactive
Nc1c(Cl)ncnc1N1CCCC1	m5-HT2A agonist 15 | MOR ag counter inactive | HTR2A ag conf inactive

Screens: PubChem, several laboratories
